These molecules were tested on Plasmodium falciparum NF54-HGL (transmission to Anopheles stephensi) (assay: percentage of barcode signal found in uninfected mosquitoes (transmission-blocking activity); higher = stronger blocking of transmission to mosquito, active = 80 or more). Conditions: 10 µM; gametocyte preincubation time 24 h; readout time post-feed 8 days.
Method: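 The mixture was fed to Anopheles stephensi in 96-well plates as blood meals tagged with DNA-barcoded Asaia bacteria. Eight days later, mosquitoes were classed infected or uninfected by luminescence (mean + 5 SD of unfed controls). Barcodes were quantified by Luminex MagPlex-TAG in the pooled uninfected and infected Asaia cultures, background-corrected, and the score is % of barcode signal in uninfected mosquitoes = 100*Iu/(Iu+Ii).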

Compound | percentage of barcode signal found in uninfected mosquitoes
Cc1ccc2oc(-c3cc(NC(=O)Cc4ccccc4)ccc3Cl)nc2c1 | 24% (inactive)
Cc1ccc(C(=O)Nc2ccc(S(=O)(=O)O)c3cc(S(=O)(=O)O)cc(S(=O)(=O)O)c23)cc1NC(=O)c1cccc(NC(=O)Nc2cccc(C(=O)Nc3cc(C(=O)Nc4ccc(S(=O)(=O)O)c5cc(S(=O)(=O)O)cc(S(=O)(=O)O)c45)ccc3C)c2)c1 | 32.8% (inactive)
COc1cc(C2=NCCN2)ccc1-n1cc(-c2cccc(C3=NCCN3)c2)nn1 | 46.2% (inactive)
c1coc(CNc2nc(N3CCCCC3)nc3ccccc23)c1 | 38.7% (inactive)
N#Cc1nc(-c2ccccc2)oc1S(=O)(=O)c1ccc(Cl)cc1 | 72.7% (inactive)
O=C(Cn1ccnc1[N+](=O)[O-])NCc1ccccc1 | 70% (inactive)
Cn1ncc2c(N3CCOCC3)nc(NCCc3c[nH]c4ccccc34)nc21 | 64.2% (inactive)
CC[C@H](CO)NCCN[C@H](CC)CO | 24.2% (inactive)
Cc1cc(C)n2nc(C(=O)Nc3cc(C(F)(F)F)ccc3N3CCOCC3)nc2n1 | 29.6% (inactive)
Cc1cccc(NC(=O)c2cc(S(=O)(=O)N(C)c3ccc(F)cc3)ccc2Cl)n1 | 46.1% (inactive)
CC[C@@H]([C@H](C)O)n1ncn(-c2ccc(N3CCN(c4ccc(OC[C@@H]5CO[C@@](Cn6cncn6)(c6ccc(F)cc6F)C5)cc4)CC3)cc2)c1=O | 42.4% (inactive)
O=C(CCC1CCCCC1)Nc1cccc(-c2nnc(-c3ccco3)o2)c1 | 67.5% (inactive)
O=C(NC1CCN(c2ccnc3ccccc23)C1)c1cccc(C(F)(F)F)c1 (configuration not stated) | 71.6% (inactive)
Cc1cc(NC(=O)c2ccc(S(=O)(=O)N(Cc3ccccc3)C(C)C)cc2)no1 | 35.4% (inactive)
Cc1cc2ccccc2n1CC(=O)N1CC(C(=O)N2CCCCC2)Oc2ccccc21 (configuration not stated) | 34.8% (inactive)
Nc1ncnc2[nH]nc(Cc3cccc4ccccc34)c12 | 67.8% (inactive)
NCC(=O)N1CCn2c(nc(-c3ccccc3)c2Nc2ccc3c(c2)OCO3)C1 | 80.9% (active)
Cc1ccc2[nH]c3c(NCCN(C)C)ncnc3c2c1 | 40.6% (inactive)
COCC(C)NC(=O)CSc1ncnc2sc(-c3ccccc3)cc12 (configuration not stated) | 47.4% (inactive)
CN1CCN(CCCOc2ncc(Nc3ncc(-c4ccc(C(F)(F)F)c(F)c4)nc3C(N)=O)cn2)CC1 | 75.6% (inactive)
Cc1ccc(Oc2ccc(NC(=O)CNc3ccccc3N3CCCC3=O)cc2)cc1 | 53.3% (inactive)
c1ccc(Oc2ccc(-c3cc(C4CCOCC4)[nH]n3)cc2)cc1 | 10.6% (inactive)
